Compounds with a hit are over-represented: about 3.2% of the library has one in this group of screens.
Tau fluor cs: Counterscreen qHTS for Inhibitors of Tau Fibril Formation, Fluorescence Polarization. tau K18 P301L Alexa594 fluorescence, heparin fibrillization. Potency, µM (top dose mostly 57.7 µM). actives 0.93% (n = 280,000). AID 1463, 2008; note: nearly all actives have a fitted effect of over 55% in size
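Human tau K18 P301L (15 uM unlabeled, 0.24 uM Alexa 594-labeled) in 100 mM sodium acetate pH 7 with 20 uM heparin, 6 hr at 37 C. ThT 30 uM added, 1 hr ambient; Alexa 594 FP and total fluorescence read at 555/632 nm.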
TexasRed fluor: Total Fluorescence Counterscreen for Inhibitors of the Interaction of Thyroid Hormone Receptor and Steroid Receptor Coregulator 2. TRb/SRC2 Texas Red total fluorescence interference. Potency, µM (doses to about 106 µM). actives 0.29% (n = 280,000). AID 1479, 2009; active = well fitted curve in either direction with a large enough effect; inconclusive = small, poorly fitted or top-dose-only effect
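Flags fluorescent or light-absorbing compounds by total fluorescence, S + 2P, at 555 nm excitation and 632 nm emission. Mixture: 20 nM Texas Red SRC2 peptide, 0.6 uM human TRb LBD, 1 uM T3, 5% DMSO; compound exposure 5 h at ambient temperature.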
GoLoco inh red: qHTS Assay for Inhibitors of RGS12 GoLoco Motif Activity (Red Fluorophore); Potency, µM (highest dose often 61.6 µM), actives largely listed as inhibitors; Gai1:RGS12 GoLoco peptide FP, rhodamine, 10 min; AID 880, 2007; actives 0.44% (n = 230,000); Guanine nucleotide-binding protein G(i) subunit alpha-1 (Homo sapiens), P63096; active = well fitted inhibition curve with a large enough effect, not every such curve was filed as active; inactive = no such curve, though single readings can be large or run the other way; note: nearly all actives have a fitted effect of over 30% in size
Tau fibril ThT: qHTS for Inhibitors of Tau Fibril Formation, Thioflavin T Binding; Microtubule-associated protein tau (Homo sapiens), P10636; recombinant tau K18 P301L (four-repeat tau fragment), heparin-induced fibrillization, ThT fluorescence; Potency, µM (titrated, usually from 57.4 µM), hits mostly inhibitors; actives 2.1% (n = 270,000); AID 1460, 2008; note: nearly all actives have a fitted effect of over 55% in size
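Heparin-induced fibrillization of the P301L-mutant K18 repeat-domain fragment of human tau was followed by ThT binding in quantitative high-throughput format.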
Tau fibril FP: qHTS for Inhibitors of Tau Fibril Formation, Fluorescence Polarization; K18 P301L tau heparin fibrillization, Alexa594 FP, 6 h; actives 0.39% (n = 280,000); Potency, µM (doses to about 57.7 µM), actives largely listed as inhibitors; note: nearly all actives have a fitted effect of over 55% in size
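Quantitative HTS format: compounds meet 15 uM recombinant K18 P301L tau and Alexa 594-tau tracer in 100 mM sodium acetate pH 7; 20 uM heparin triggers fibrillization at 37 C over 6 hr; FP gives the signal.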
TRb-SRC2 inh: qHTS for Inhibitors of the Interaction of Thyroid Hormone Receptor and Steroid Receptor Coregulator 2; TRbeta-SRC2 peptide binding, fluorescence polarization; receptor liganded with 1 µM T3; Potency, µM (titrated, usually from 106 µM), most hits filed as inhibitors; actives 0.065% (n = 280,000); Thyroid hormone receptor beta (Homo sapiens), P10828; note: nearly all actives have a fitted effect of over 50% in size
Target sequence (P10828 whole entry, looked up): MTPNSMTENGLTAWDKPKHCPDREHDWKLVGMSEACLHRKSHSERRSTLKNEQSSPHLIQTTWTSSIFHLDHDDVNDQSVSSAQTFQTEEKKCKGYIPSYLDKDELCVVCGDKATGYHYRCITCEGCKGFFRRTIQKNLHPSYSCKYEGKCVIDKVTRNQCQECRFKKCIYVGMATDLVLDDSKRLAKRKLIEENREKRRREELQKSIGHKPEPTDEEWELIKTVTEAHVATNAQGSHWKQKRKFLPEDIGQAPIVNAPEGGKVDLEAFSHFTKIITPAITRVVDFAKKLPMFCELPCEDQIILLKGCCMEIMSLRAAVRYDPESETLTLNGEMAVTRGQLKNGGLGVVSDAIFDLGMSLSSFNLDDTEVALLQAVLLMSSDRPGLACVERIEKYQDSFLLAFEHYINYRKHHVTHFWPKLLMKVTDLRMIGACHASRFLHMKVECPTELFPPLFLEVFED
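Human TRb LBD (0.6 uM) plus Texas Red-labeled SRC2 peptide (20 nM), 1uM T3, 5% DMSO, 5 hr at ambient temperature. Decreased polarization (555/632 nm) flags inhibition; data normalized to free and bound peptide controls.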
Numbers stand for hits; - = inactive; ? = inconclusive; . = no result shown; [ ] = another dose, or the depositor's remark. Unless noted, calls come from the whole dose curve; as a rule, active = well fitted curve in the direction sought with a large enough effect; inconclusive = small, poorly fitted or top-dose-only effect, or another doubt; inactive = no such curve, though single readings can be large; an effect the other way counts as inactive or inconclusive.

SMILES	Tau fluor cs	TexasRed fluor	GoLoco inh red	Tau fibril ThT	Tau fibril FP	TRb-SRC2 inh
CCN(CC)c1ccc(/C=C2\C(=O)N(c3nnc(C)c(=O)[nH]3)N=C2C)cc1	-	-	-	7.9µM	?	-
CCCNc1c(F)c(F)c2c(C)c3ccccc3nc2c1F	-	-	28µM	14µM	-	-
COc1cccc(C2C3=C(N=c4s/c(=C\c5ccc(OCC(=O)O)cc5)c(=O)n42)c2ccccc2CC3)c1 (stereo not drawn)	-	-	-	22.4µM	-	-
O=C1NC(=O)c2cc(Nc3ccc(F)cc3)c(Nc3ccc(F)cc3)cc21	14µM[quencher]	-	-	13µM	-	-
CCOc1ccccc1C(=O)Nc1ccc(S(=O)(=O)Nc2ncccn2)cc1	-	-	.	-	-	-
CC(N)=Nc1ccc([N+](=O)[O-])cc1	-	-	-	-	-	-
CC1CCC(N2CC(=O)N(C3CCCCC3)C(c3ccc(F)cc3)C2=O)CC1 (stereo not drawn)	-	-	.	-	-	-
COc1ccc(-c2c3c(=O)n(C)c(=O)n(C)c3c3n2-c2ccccc2NC3c2ccc(O)cc2O)cc1 (stereo not drawn)	-	-	.	?	-	-
Cc1ccc(Oc2cc(NC(=O)CCCn3nc([N+](=O)[O-])cc3C)cc([N+](=O)[O-])c2)cc1	10µM[quencher]	-	-	-	-	-
COc1ccccc1NS(=O)(=O)c1cc(NC(=O)c2cccs2)ccc1N1CCCC1	?	-	-	?	-	-
CN(C)CC1CCn2c(c(C3=C(c4cn(C)c5ccccc45)C(=O)NC3=O)c3ccccc32)C1 (stereo not drawn)	.	-	.	.	.	-
CC(C)C(=O)Nc1ccc(NC(=S)NC(=O)c2ccc([N+](=O)[O-])cc2)cc1	-	-	-	7.08µM	-	-
CCC[C@H]1C[C@H](C(=O)NC(C(C)Cl)C2O[C@@H](SC)C(OP(=O)(O)O)[C@@H](O)[C@@H]2O)N(C)C1 (stereo partly drawn)	.	?	.	.	.	-
O=C1/C(=C/C=C/c2ccco2)SC(=S)N1NS(=O)(=O)c1ccccc1	?	-	-	.	16µM	-
CC(C)=CCCC1(C)C=Cc2c(c(C)cc3c2[nH]c2cc(O)ccc23)O1 (stereo not drawn)	5µM[quencher]	-	-	28µM	?	-
C/C(=N/NC1=NCCN1)c1cn(C2=NCCN2)nc1C	.	.	-[14.2 µM]	.	.	.
Oc1ccc(-c2nc3ncccn3c2Nc2ccc3c(c2)OCCO3)cc1	25.1µM[quencher]	-	-	?	-	-
Nc1nc(-c2ccc(Cl)cc2)c(N=Nc2ccc(S(=O)(=O)N3CCOCC3)cc2)s1	11µM[quencher]	-	-	14µM	?	-
COC(=O)C1(C)NC(c2ccco2)C2C(=O)N(c3ccc(F)cc3)C(=O)C21 (stereo not drawn)	-	-	-	-	-	-
NC(=O)CC(NC(=O)c1ccccc1)c1ccc(NCCc2cccc(F)c2)c([N+](=O)[O-])c1 (stereo not drawn)	-	-	-	16µM	-	-
CCCCCCC(=O)Nc1nc(C)c(-c2csc(Nc3ccccc3OC)n2)s1	14µM[quencher]	-	-	?	-	-
CSc1ccc(CNC(=O)CCc2c(C)nn(-c3ccc(N4CCCC4)nn3)c2C)cc1	-	-	.	?	-	-
CC(C)S(=O)(=O)C1=NSC2=NC(=O)/C(=C\c3ccc(-c4cccc(C(=O)O)c4)o3)C(=N)N21	-	-	-	-	-	-
CCCCCCCCCCCCCCCCN(C)C	.	-	.	.	.	-
